High-throughput results: PubChem BioAssay, several laboratories
CHOP inh: inhibitors of CHOP promoter induction, primary screen, cell-based, unfolded protein response, luciferase reporter. CHO-K1 CHOP-promoter luciferase, tunicamycin-induced, 15-18 h. hit rate 3.8% among 220,000. AID 2732, 2010. inhibition, % at 10 µM;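 active means compounds that reduced the stress-induced luciferase reporter signal by more than about 70% of percent inhibition, limit read from the data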;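 further: 0% = tunicamycin plus vehicle and 100% = wells without tunicamycin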
WT yeast gro inh: growth inhibition of WT strain, primary screen, mitochondrial fusion inhibitor project, WT and mutant strains, chemical genetic; mitochondrial fusion phenotypic screen; inhibition, % at 10 µM; hit rate 2.1% among 190,000; AID 1362, 2008; in the data active means inhibition above about 58%; tested in S. cerevisiae
Lmaj promast: Leishmania major promastigote growth inhibition, primary screen; Leishmania major promastigotes, resazurin fluorescence viability; inhibition, % at 10 µM; hit rate 9% among 200,000; in the data active means inhibition above about 50%;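 further: promastigotes grown with compound for 44 hours at 28 °C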
RAM inhibit: inhibitors of the yeast RAM network, primary screen, dse1pr::URA3 reporter, 5-FOA selection; S. cerevisiae dse1pr::URA3 reporter, 5-FOA growth OD615, 2 d; analog-sensitive cbk1-as2 kinase mutant strain; inhibition, % at 50 µM; hit rate 1.8% among 190,000; AID 868, 2007;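 active means inhibition above a set limit, 3 SD over mean compound inhibition, cut at about 8.4% in these data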;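 further: 0% = DMSO-only wells with no growth and 100% = 10 µM 1-NA-PP1 full growth; inhibition rescues growth on 5-FOA so higher OD means more RAM inhibition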
The depositor's hits bear a star; / = no result given. This is a sample that favours compounds with a hit; in the whole collection about 13% have one here.

SMILES	CHOP inh	WT yeast gro inh	Lmaj promast	RAM inhibit
Fc1ccccc1-c1nc(NCc2ccco2)c2ccccc2n1	14	2	53*	1
C=CCOC(=O)C1=C[C@@H](c2ccc3c(c2)OCO3)C[C@@H](OCc2ccc(CO)cc2)O1	-2	21	9	5
O=S(=O)(c1cnc[nH]1)N1CCc2ccccc21	-4	2	61*	0
CCOC(=O)c1ccc(Nc2nc(=O)c3cccnc3s2)cc1	19	8	-11	1
CCC1Cc2c(nc(N)c3c(N)nc(N4CCCCC4)c(C#N)c23)O1 (stereo unspecified)	22	-11	51*	0
Cc1nc(S(=O)(=O)N(C)c2ccccc2)c(C#N)c(C)c1Cl	29	0	72*	1
O=C(CCl)NC1(C(F)(F)F)C(=O)Nc2c1c(=O)[nH]c(=O)n2-c1ccccc1 (stereo unspecified)	15	/	/	/
CCN(CC)S(=O)(=O)c1cc(NC(=O)C(C)Nc2ccccc2N2CCOCC2)ccc1C (stereo unspecified)	29	11	71*	2
COc1ccccc1-c1nc(C#N)c(NCc2ccc(F)cc2)o1	-10	-8	14	2
COc1cc(C)c(NC(=S)Nc2ccc(Cl)c(Cl)c2)cc1OC	12	80*	11	0
CC(C)(C)[C@H]1C=C(C(N)=O)O[C@@H](OCc2ccc(CO)cc2)C1	-9	-9	-8	0
Cc1cc(N2CCC(C)CC2)nc2cccc(O)c12	82*	5	24	2
CCCOc1cc(CN2CCCCC2)cc(C(C)=O)c1	11	9	52*	1
Nc1c2c(nc3ccc(Br)cc13)N(Cc1ccccc1)CC2	21	24	94*	1
CC1CCCN(CC(=O)Nc2ccc(S(=O)(=O)N3CCCCC3)cc2)C1 (stereo unspecified)	40	1	92*	2
COC(=O)CNc1cccc(C(F)(F)F)c1	1	-5	-8	0
O=C(NC(=S)Nc1cc(S(=O)(=O)N2CCOCC2)ccc1N1CCOCC1)C1CCCC1	1	2	10	2
O=C(O)CCc1nn2c3ccccc3n(Cc3ccccc3F)c2nc1=O	-6	-4	-6	3
C=CCOc1ccc(/C=C/C(=O)Nc2ccc(C(=O)NC)cc2)cc1	60	-9	-9	3
COc1ccc(NC(=O)c2ccco2)cc1NC(=O)c1cccs1	8	-10	16	-1
O=[N+]([O-])c1ccccc1NCc1c(O)ccc2ccccc12	89*	/	/	/
Clc1ccc(-c2nnc(-c3ccccc3)c(N3CCSCC3)n2)cc1	29	65*	16	6
S=C(c1ccc(-c2ccc(Cl)c(Cl)c2)o1)N1CCOCC1	47	24	-3	6
O=C(CC1SC(=O)N(Cc2ccccc2)C1=O)Nc1nccs1 (stereo unspecified)	87*	-12	-9	2
CSc1ccc(CCNC(=O)c2cc(C)nn2-c2ccccc2)cc1	-5	/	/	/
SMILES	CHOP inh	WT yeast gro inh	Lmaj promast	RAM inhibit
NC(=O)SCC(=O)Nc1ccc(Cl)c(Cl)c1	34	12	98*	3
Clc1ccc(OCCSc2ncccn2)c2ccccc12	65	11	-1	1
O=C(CSc1nnc(-c2ccncc2)n1-c1ccc(F)cc1)NNC(=O)c1cccc(O)c1	8	0	-4	1
CC12C(=O)N(c3ccc(OC(=O)c4ccco4)cc3)C(=O)C1C1c3ccccc3C2c2ccccc21 (stereo unspecified)	11	4	58*	2
Cc1cc(C)c(C)c(S(=O)(=O)N2CCN(c3ccc(O)cc3)CC2)c1C	54	13	55*	5
COc1ccc(-c2csc(C3=C(O)CN(Cc4ccc(Cl)cc4)C3=N)n2)cc1OC	45	-2	58*	5
Cc1cc(S(=O)(=O)N2CCN(c3ncccn3)CC2)ccc1-n1cnnn1	-12	-10	-4	2
COc1ccc(/C=C/C(=O)OCC(=O)Nc2ccc(C)cc2)cc1S(=O)(=O)N1CCOCC1	3	-7	44	2
O=C(NCc1ccccc1)C1=C[C@H](C2CC2)C[C@H](OCCCCO)O1	8	-4	0	0
C/C(=N\NC(=O)c1cccc(S(=O)(=O)N2CCOCC2)c1)c1cc2ccccc2o1	-24	/	/	/
CCN(CC)c1ccc(NC(=O)Nc2ccccc2C(F)(F)F)cc1	38	63*	0	0
O=C(NC1CC2CCCC(C1)N2CC(=O)N1CCCc2ccccc21)C1CCCCC1 (stereo unspecified)	26	-16	57*	1
Cc1ccccc1NC(=O)c1ccc(S(=O)(=O)N(C)C)cc1	4	11	-2	2
CCCCNCCCCOc1ccccc1	27	6	88*	-1
